Data taken from PubChem BioAssay (EPA / NIEHS).
Calls of active or inactive are those of the source. The calls were made as follows: active = hit-call score of the fitted dose curve at least 0.9, where 1 is the maximum; inactive = score below 0.9.

Molecular target: Transcription factor E2F1 (Homo sapiens) (UniProt Q01094)
Experiment: ATG_E2F_CIS: Attagene CIS-FACTORIAL HepG2 Assay for human E2F Transcription Factor 1 (AID 2282935)
Settings: HepG2 Attagene cis-reporter, E2F reporter RNA transcripts; actives raise or lower the signal
Procedure, shortened: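 Cis-element reporter mRNA induction in transiently transfected HepG2, 24 h exposure. Activity fitted in both directions relative to DMSO negative control.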

Chain of Transcription factor E2F1 (Homo sapiens) (Q01094 whole entry, looked up): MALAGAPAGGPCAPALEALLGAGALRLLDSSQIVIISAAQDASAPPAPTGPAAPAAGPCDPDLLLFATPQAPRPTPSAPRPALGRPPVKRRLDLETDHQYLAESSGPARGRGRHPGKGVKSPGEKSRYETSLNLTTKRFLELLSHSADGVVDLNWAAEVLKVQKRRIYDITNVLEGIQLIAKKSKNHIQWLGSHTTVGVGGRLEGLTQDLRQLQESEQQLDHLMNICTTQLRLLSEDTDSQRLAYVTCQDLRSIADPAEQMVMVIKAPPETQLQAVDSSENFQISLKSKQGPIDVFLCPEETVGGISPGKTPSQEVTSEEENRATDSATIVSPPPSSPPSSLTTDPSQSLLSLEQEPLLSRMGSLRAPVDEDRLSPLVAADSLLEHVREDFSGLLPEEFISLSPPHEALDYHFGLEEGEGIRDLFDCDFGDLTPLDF

| SMILES | outcome |
| --- | --- |
| C=C(C)C(=O)OCCO | inactive |
| C1=Cc2ccccc2C1 | inactive |
| CCOC(=O)CC | inactive |
| CCC(=O)Oc1ccc(/C(CC)=C(\CC)c2ccc(OC(=O)CC)cc2)cc1 | inactive |
| CO[Si](CCC1CCC2OC2C1)(OC)OC (stereo not given) | inactive |
| CCCCCC/C=C\CCCCCCCC(=O)O | inactive |
| Cc1cc(=O)n(-c2ccccc2)n1C | inactive |
| FC(F)(F)C(=NOCC1OCCO1)c1ccc(Cl)cc1 | inactive |
| CCOC(=O)N1CCC(=C2c3ccc(Cl)cc3CCc3cccnc32)CC1 | inactive |
| COc1cc(C)ccc1C(C)C | inactive |
| CCCCCCCOC(=O)CCC | inactive |
| Cc1ccc(C(C)c2ccc(C)c(C)c2)cc1C | inactive |
| O=C(/C=C/C=C/c1ccc2c(c1)OCO2)N1CCCCC1 | inactive |
| CC(C)=CCC[C@H](C)CCO | inactive |
| O=C1CCCCCCCCCCC(=O)OCCO1 | inactive |
| COCC(C)N (stereo not given) | inactive |
| CC(=O)[C@@]1(O)CC[C@H]2[C@@H]3C[C@H](C)C4=CC(=O)C=C[C@]4(C)[C@@]3(F)[C@@H](O)C[C@@]21C | inactive |
| CC(C)CC(O)Cc1ccccc1 (stereo not given) | inactive |
| CCCCOCCOC(=O)COc1nc(Cl)c(Cl)cc1Cl | inactive |
| COC(=O)/C=C\C(=O)O | inactive |

| SMILES | outcome |
| --- | --- |
| C=C[Si](OC(C)=O)(OC(C)=O)OC(C)=O | inactive |
| Cc1c(C)c([N+](=O)[O-])c(C(C)(C)C)c([N+](=O)[O-])c1C | inactive |
| O=[N+]([O-])C1(Br)COCOC1 | inactive |
| CC(C)=CC1CC(C)CCO1 (stereo not given) | inactive |
| Nc1ccc(-c2ccc(F)cc2)cc1 | inactive |
| FC(F)=C(F)OC(F)(F)C(F)(F)C(F)(F)F | inactive |
| CCCOC(=O)CCCCC(=O)OCCC | inactive |
| OCCN(CCO)c1ccccc1 | inactive |
| O=C(O)c1cc(Cl)cc([N+](=O)[O-])c1Cl | inactive |
| CCCCC(CC)COC(=O)c1ccccc1O (stereo not given) | inactive |
| CCc1nccnc1C | inactive |
| CC(=O)Nc1ccc2c(c1)Cc1cc(NC(C)=O)ccc1-2 | inactive |
| OCCCS | inactive |
| Cc1cccc(OCCOc2cccc(C)c2)c1 | inactive |
| Cc1ccc([N+](=O)[O-])cc1S(=O)(=O)O | inactive |
| COC(=O)c1cc(Cl)ccc1[N+](=O)[O-] | inactive |
| Cc1oncc1C(=O)Nc1ccc(C(F)(F)F)cc1 | inactive |
| CC(C)c1ccc2cc(C(C)C)ccc2c1 | inactive |
| C=CC(=O)OCCOC(=O)C=C | inactive |
| CCCCCCCCCCCCCOP(=O)(O)O | inactive |

Tested on: not listed separately
Experiment: ATG_E_Box_CIS: Attagene CIS-FACTORIAL HepG2 Assay for human Enhancer Box (E-box) (AID 2282936)
Settings: HepG2 E-box cis-reporter transcription, actives raise or lower the signal
Procedure, shortened: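 Cells: HepG2 (human liver), transient MRTU transfection. Exposure 24 h. RNA → oligo(dT) RT → PCR → 6-FAM label → HpaI → CE. Activity fitted both directions relative to DMSO.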

| SMILES | outcome | AC50 |
| --- | --- | --- |
| C=C(C)C(=O)OCCO | inactive | – |
| C1=Cc2ccccc2C1 | inactive | – |
| CCC(=O)Oc1ccc(/C(CC)=C(\CC)c2ccc(OC(=O)CC)cc2)cc1 | – | 20.4 µM (active) |
| CO[Si](CCC1CCC2OC2C1)(OC)OC (stereo not given) | inactive | – |
| CCCCCC/C=C\CCCCCCCC(=O)O | inactive | – |
| Cc1cc(=O)n(-c2ccccc2)n1C | inactive | – |
| FC(F)(F)C(=NOCC1OCCO1)c1ccc(Cl)cc1 | inactive | – |
| CCOC(=O)N1CCC(=C2c3ccc(Cl)cc3CCc3cccnc32)CC1 | inactive | – |
| COc1cc(C)ccc1C(C)C | inactive | – |
| CCCCCCCOC(=O)CCC | inactive | – |
| Cc1ccc(C(C)c2ccc(C)c(C)c2)cc1C | inactive | – |
| O=C(/C=C/C=C/c1ccc2c(c1)OCO2)N1CCCCC1 | inactive | – |
| CC(C)=CCC[C@H](C)CCO | inactive | – |
| O=C1CCCCCCCCCCC(=O)OCCO1 | inactive | – |
| COCC(C)N (stereo not given) | inactive | – |
| CC(=O)[C@@]1(O)CC[C@H]2[C@@H]3C[C@H](C)C4=CC(=O)C=C[C@]4(C)[C@@]3(F)[C@@H](O)C[C@@]21C | inactive | – |
| CCCCOCCOC(=O)COc1nc(Cl)c(Cl)cc1Cl | inactive | – |
| COC(=O)/C=C\C(=O)O | inactive | – |

| SMILES | outcome | AC50 |
| --- | --- | --- |
| C=C[Si](OC(C)=O)(OC(C)=O)OC(C)=O | inactive | – |
| Cc1c(C)c([N+](=O)[O-])c(C(C)(C)C)c([N+](=O)[O-])c1C | inactive | – |
| O=[N+]([O-])C1(Br)COCOC1 | – | 61 µM (active) |
| Nc1ccc(-c2ccc(F)cc2)cc1 | inactive | – |
| FC(F)=C(F)OC(F)(F)C(F)(F)C(F)(F)F | inactive | – |
| CCCOC(=O)CCCCC(=O)OCCC | inactive | – |
| OCCN(CCO)c1ccccc1 | inactive | – |
| O=C(O)c1cc(Cl)cc([N+](=O)[O-])c1Cl | inactive | – |
| CCCCC(CC)COC(=O)c1ccccc1O (stereo not given) | inactive | – |
| CCc1nccnc1C | inactive | – |
| CC(=O)Nc1ccc2c(c1)Cc1cc(NC(C)=O)ccc1-2 | inactive | – |
| OCCCS | inactive | – |
| Cc1cccc(OCCOc2cccc(C)c2)c1 | inactive | – |
| Cc1ccc([N+](=O)[O-])cc1S(=O)(=O)O | inactive | – |
| COC(=O)c1cc(Cl)ccc1[N+](=O)[O-] | inactive | – |
| C=CC(=O)OCCOC(=O)C=C | – | 27.3 µM (active) |
| CCCCCCCCCCCCCOP(=O)(O)O | inactive | – |

Tested on: not listed separately
Experiment: ATG_M_61_CIS: Attagene CIS-FACTORIAL HepG2 Assay for M61 Transcription Factor (Internal Marker) (AID 2282937)
Settings: HepG2 Attagene CIS-FACTORIAL M61 internal marker reporter; actives raise or lower the signal
Procedure, shortened: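 Human liver HepG2, transient MRTU transfection (cis promoter elements), 24 h compound. Total RNA → oligo(dT) RT → PCR → FAM label → HpaI → CE. Internal background marker; bidirectional fitting, DMSO = baseline.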

| SMILES | outcome |
| --- | --- |
| C=C(C)C(=O)OCCO | inactive |
| CCOC(=O)CC | inactive |
| CCCCCC/C=C\CCCCCCCC(=O)O | inactive |
| COc1cc(C)ccc1C(C)C | inactive |
| CCCCCCCOC(=O)CCC | inactive |
| Cc1ccc(C(C)c2ccc(C)c(C)c2)cc1C | inactive |
| O=C(/C=C/C=C/c1ccc2c(c1)OCO2)N1CCCCC1 | inactive |
| CC(C)=CCC[C@H](C)CCO | inactive |
| O=C1CCCCCCCCCCC(=O)OCCO1 | inactive |
| COCC(C)N (stereo not given) | inactive |
| CC(=O)[C@@]1(O)CC[C@H]2[C@@H]3C[C@H](C)C4=CC(=O)C=C[C@]4(C)[C@@]3(F)[C@@H](O)C[C@@]21C | inactive |
| CC(C)CC(O)Cc1ccccc1 (stereo not given) | inactive |
| CCCCOCCOC(=O)COc1nc(Cl)c(Cl)cc1Cl | inactive |
| COC(=O)/C=C\C(=O)O | inactive |
| Cc1c(C)c([N+](=O)[O-])c(C(C)(C)C)c([N+](=O)[O-])c1C | inactive |
| O=[N+]([O-])C1(Br)COCOC1 | inactive |
| CC(C)=CC1CC(C)CCO1 (stereo not given) | inactive |
| FC(F)=C(F)OC(F)(F)C(F)(F)C(F)(F)F | inactive |
| CCCOC(=O)CCCCC(=O)OCCC | inactive |
| OCCN(CCO)c1ccccc1 | inactive |
| O=C(O)c1cc(Cl)cc([N+](=O)[O-])c1Cl | inactive |
| CCCCC(CC)COC(=O)c1ccccc1O (stereo not given) | inactive |
| CCc1nccnc1C | inactive |
| CC(=O)Nc1ccc2c(c1)Cc1cc(NC(C)=O)ccc1-2 | inactive |
| OCCCS | inactive |
| Cc1cccc(OCCOc2cccc(C)c2)c1 | inactive |
| COC(=O)c1cc(Cl)ccc1[N+](=O)[O-] | inactive |
| Cc1oncc1C(=O)Nc1ccc(C(F)(F)F)cc1 | inactive |
| CC(C)c1ccc2cc(C(C)C)ccc2c1 | inactive |
| CCCCCCCCCCCCCOP(=O)(O)O | inactive |
